Assay results reported in PubChem BioAssay AID1159580 (chemical genetic matrix, 2015).
Out of some 5,500 compounds screened, about 2,000 (36%) were called active. Inconclusive results (about 18%) are left out. Rule as the data show it: active = normalized growth mostly below about 0.91 (no sharp cut-off); inconclusive = no clear call, values can overlap the other calls; inactive = mostly above about 0.92. Some of the results follow.

Assay: chemical genetic growth profiling, strain panel (AID 1159580);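 also: tested at 20 µM; growth read once vehicle control cultures reached saturation at 30 °C; 1 = growth at the plate median or of vehicle wells; lower values mean less growth of the strain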
Conditions: S. cerevisiae deletion strains, growth OD
[1] = locus YAR019C, strain CDC15, stronger effect = lower value
[2] = locus YBL105C, strain PKC1, stronger effect = lower value
[3] = locus YBR135W, strain CKS1, stronger effect = lower value
[4] = locus YBR136W, strain MEC1, stronger effect = lower value
[5] = locus YBR160W, strain CDC28, stronger effect = lower value
[6] = locus YDL017W, strain CDC7, stronger effect = lower value
[7] = locus YDL028C, strain MPS1, stronger effect = lower value
[8] = locus YDL101C, strain DUN1, stronger effect = lower value
[9] = locus YDL108W, strain KIN28, stronger effect = lower value
[10] = locus YDL132W, strain cdc53, stronger effect = lower value
[11] = locus YDL214C, strain PRR2, stronger effect = lower value
[12] = locus YDR052C, strain DBF4, stronger effect = lower value
[13] = locus YDR054C, strain cdc34, stronger effect = lower value
[14] = locus YDR226W, strain ADK1, stronger effect = lower value
[15] = locus YDR477W, strain SNF1, stronger effect = lower value
[16] = locus YER123W, strain YCK3, stronger effect = lower value
[17] = locus YER133W, strain GLC7, stronger effect = lower value
[18] = locus YFL009W, strain cdc4, stronger effect = lower value
[19] = locus YFL029C, strain CAK1, stronger effect = lower value
[20] = locus YFR003C, strain YPI1, stronger effect = lower value
[21] = locus YFR019W, strain FAB1, stronger effect = lower value
[22] = locus YFR028C, strain CDC14, stronger effect = lower value
[23] = locus YGR040W, strain KSS1, stronger effect = lower value
[24] = locus YGR052W, strain FMP48, stronger effect = lower value
[25] = locus YGR092W, strain DBF2, stronger effect = lower value
[26] = locus YHR030C, strain SLT2, stronger effect = lower value
[27] = locus YHR079C, strain IRE1, stronger effect = lower value
[28] = locus YHR082C, strain KSP1, stronger effect = lower value
[29] = locus YHR205W, strain SCH9, stronger effect = lower value
[30] = locus YIL147C, strain SLN1, stronger effect = lower value
[31] = locus YJL095W, strain BCK1, stronger effect = lower value
[32] = locus YJL128C, strain PBS2, stronger effect = lower value
[33] = locus YJL157C, strain FAR1, stronger effect = lower value
[34] = locus YJR016C, strain ILV3, stronger effect = lower value
[35] = locus YJR066W, strain TOR1 (second series), stronger effect = lower value
[36] = locus YJR066W, strain TOR1, stronger effect = lower value
[37] = locus YKL048C, strain ELM1, stronger effect = lower value
[38] = locus YKL067W, strain YNK1, stronger effect = lower value
[39] = locus YKL101W, strain HSL1, stronger effect = lower value
[40] = locus YKL193C, strain SDS22, stronger effect = lower value
[41] = locus YKL203C, strain TOR2, stronger effect = lower value
[42] = locus YLR113W, strain HOG1, stronger effect = lower value
[43] = locus YLR133W, strain CKI1, stronger effect = lower value
[44] = locus YLR403W, strain SFP1, stronger effect = lower value
[45] = locus YML070W, strain DAK1, stronger effect = lower value
[46] = locus YMR001C, strain CDC5, stronger effect = lower value
[47] = locus YMR205C, strain PFK2 (second series), stronger effect = lower value
[48] = locus YMR277W, strain FCP1, stronger effect = lower value
[49] = locus YNL006W, strain LST8, stronger effect = lower value
[50] = locus YNL020C, strain ARK1, stronger effect = lower value
[51] = locus YNL161W, strain CBK1, stronger effect = lower value
[52] = locus YNL183C, strain NPR1, stronger effect = lower value
[53] = locus YNL207W, strain RIO2, stronger effect = lower value
[54] = locus YNL222W, strain SSU72, stronger effect = lower value
[55] = locus YNL307C, strain MCK1 (second series), stronger effect = lower value
[56] = locus YOL078W, strain AVO1, stronger effect = lower value
[57] = locus YOL136C, strain PFK27, stronger effect = lower value
[58] = locus YOR061W, strain CKA2, stronger effect = lower value
[59] = locus YOR119C, strain RIO1, stronger effect = lower value
[60] = locus YOR231W, strain MKK1, stronger effect = lower value
[61] = locus YOR329C, strain SCD5, stronger effect = lower value
[62] = locus YPL031C, strain PHO85, stronger effect = lower value
[63] = locus YPL153C, strain RAD53, stronger effect = lower value
[64] = locus YPL204W, strain HRR25, stronger effect = lower value
[65] = locus YPL209C, strain IPL1, stronger effect = lower value
[66] = locus YPL256C, strain CLN2, stronger effect = lower value
[67] = locus YPR025C, strain CCL1, stronger effect = lower value
[68] = locus YPR106W, strain ISR1, stronger effect = lower value
[69] = locus YPR111W, strain DBF20, stronger effect = lower value
[70] = strain NNK1, stronger effect = lower value
[71] = strain TSCII, stronger effect = lower value

Measured: normalized growth

Clc1ccccc1-c1csc(-c2cccnc2)n1
inactive: [1] 0.893 | [2] 0.934 | [3] 0.924 | [4] 0.929 | [5] 0.923 | [6] 0.928 | [7] 0.923 | [9] 0.924 | [10] 0.932 | [11] 0.822 | [12] 0.917 | [14] 0.931 | [16] 0.673 | [18] 0.932 | [19] 0.889 | [20] 0.93 | [21] 0.783 | [22] 0.939 | [24] 0.769 | [25] 0.541 | [27] 0.636 | [28] 0.894 | [29] 0.758 | [30] 0.922 | [32] 0.926 | [33] 0.773 | [34] 0.902 | [35] 0.686 | [36] 0.67 | [37] 0.968 | [38] 0.866 | [39] 0.9 | [43] 0.842 | [44] 0.662 | [45] 0.787 | [46] 0.913 | [47] 0.864 | [49] 0.913 | [50] 0.838 | [51] 0.919 | [52] 0.829 | [54] 0.916 | [55] 0.82 | [56] 0.89 | [57] 0.819 | [58] 0.896 | [60] 0.756 | [65] 0.909 | [67] 0.915 | [68] 0.932 | [69] 0.938 | [70] 0.932
active: [8] 0.913 | [13] 0.848 | [15] 0.649 | [17] 0.565 | [23] 0.647 | [26] 0.591 | [31] 0.247 | [40] 0.88 | [41] 0.572 | [42] 0.694 | [48] 0.869 | [53] 0.86 | [59] 0.609 | [61] 0.902 | [62] 0.566 | [63] 0.563 | [64] 0.553 | [66] 0.774 | [71] 0.874

COc1ccc(-c2cn3cc(C)ccc3n2)cc1
inactive: [1] 0.98 | [2] 0.975 | [3] 0.97 | [4] 0.978 | [5] 0.971 | [6] 0.987 | [7] 0.986 | [8] 0.984 | [9] 0.983 | [10] 0.977 | [11] 0.97 | [12] 0.985 | [13] 0.973 | [14] 0.982 | [15] 0.975 | [16] 0.953 | [17] 0.981 | [18] 0.98 | [19] 0.973 | [20] 0.98 | [21] 0.981 | [22] 0.975 | [23] 0.966 | [24] 1.07 | [25] 0.937 | [26] 1.01 | [27] 1.02 | [28] 1.04 | [29] 0.963 | [30] 0.983 | [31] 1.02 | [32] 0.943 | [33] 0.968 | [34] 0.979 | [35] 0.995 | [36] 1.06 | [37] 0.957 | [38] 0.976 | [39] 0.961 | [40] 0.978 | [41] 1.05 | [42] 0.923 | [43] 0.956 | [44] 0.96 | [45] 0.956 | [46] 0.977 | [47] 0.973 | [48] 0.979 | [49] 0.995 | [50] 0.963 | [51] 0.971 | [52] 1.02 | [53] 0.977 | [54] 0.975 | [55] 0.953 | [56] 0.978 | [57] 0.969 | [58] 0.973 | [59] 1.03 | [60] 0.959 | [61] 0.982 | [62] 0.979 | [63] 0.986 | [64] 0.992 | [65] 0.962 | [66] 0.96 | [67] 0.978 | [68] 0.971 | [69] 0.954 | [70] 0.978 | [71] 0.972
